According to PubChem BioAssay:
Several values for one entry are separate records, joined by “and”; a condition that tells them apart may be missing. Identical values can stand only once. Records with an inconclusive call do not appear. Activity calls are given as the source filed them.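 The calls were made as follows, unless noted: active = normalized viability below 100% at a tested concentration; inactive = the rest.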

How the values were obtained:
[1] = growth inhibition of DIPG glioma cells, dose response, cell-based, SU-DIPG-XVII, MIPE5.0, CellTiter-Glo, qHTS (AID 1347060; cut-off not given, nearly all actives have AC50 up to about 26 µM;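 also: cells exposed to compound for 48 hours before viability readout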); conditions: SU-DIPG-XVII viability, CellTiter-Glo ATP luminescence
[2] = growth inhibition of DIPG glioma cells, dose response, cell-based, JHH-DIPG-1, MIPE4.0, CellTiter-Glo, qHTS (AID 1347062; cut-off not given, nearly all actives have AC50 up to about 27 µM;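 also: cells exposed to compound for two days before readout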); conditions: JHH-DIPG-1 viability, CellTiter-Glo ATP luminescence
[3] = growth inhibition of DIPG glioma cells, dose response, cell-based, SU-DIPG-IV, MIPE4.0, CellTiter-Glo, qHTS (AID 1347063; cut-off not given, nearly all actives have AC50 up to about 30 µM;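 also: compound exposure lasted 48 hours before the viability readout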); conditions: SU-DIPG-IV viability, CellTiter-Glo ATP luminescence
[4] = growth inhibition of DIPG glioma cells, dose response, cell-based, SU-DIPG-XIII, MIPE5.0, CellTiter-Glo, qHTS (AID 1347064; cut-off not given, nearly all actives have AC50 up to about 23 µM;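 also: cells exposed to compound for 48 hours before the viability read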); conditions: SU-DIPG-XIII viability, CellTiter-Glo ATP luminescence
[5] = viability loss in pontine glioma line – cell-based, SU-DIPG-XXV, MIPE5.0, CellTiter-Glo, qHTS, dose response (AID 1347065; cut-off not given, nearly all actives have AC50 up to about 26 µM;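 also: cells exposed to compound for 48 hours before ATP readout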); conditions: CellTiter-Glo ATP luminescence
[6] = JHH-DIPG-1 glioma cell viability, MIPE5.0 library, CellTiter-Glo luminescence, qHTS (AID 1347067; cut-off not given, nearly all actives have AC50 up to about 26 µM;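 also: cells exposed to compound for 48 hours before readout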); conditions: JHH-DIPG-1 glioma viability, CellTiter-Glo ATP luminescence
[7] = SU-DIPG-XXV glioma cell viability, MIPE5.0 library, qHTS (AID 1347068; cut-off not given, nearly all actives have IC50 up to about 30 µM;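 also: cells exposed to compound for 48 hours before viability readout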)
[8] = SU-DIPG-VI glioma cell viability, MIPE4.0 library, CellTiter-Glo luminescence, qHTS (AID 1347066; cut-off not given, nearly all actives have AC50 up to about 30 µM;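 also: cells exposed to compound for 48 hours before readout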); conditions: CellTiter-Glo ATP luminescence
[9] = modifiers of HSF1 nuclear foci, imaging, Selleck Cancer Library (AID 1347162; in the data active = plate-normalised HSF1 focus index below about 0.46); conditions: human cells, at 10 µM; SSMD: measured here: HSF1 foci SSMD mean; cell count: measured here: cell number; plate-normalised HSF1 focus index: stronger effect = lower value
[10] = ovarian cancer cell viability with rucaparib, profiling panel, oncology-focused library, rucaparib conditional (AID 1508598); conditions: patient-derived ovarian cancer cells, CellTiter-Glo viability, 144 h, stronger effect = lower value
[11] = sensitizers of A549 cells to miR-34 induction, primary screen, imaging, A549 dox-inducible miR-34, nuclei and caspase counts (AID 1347080;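 active = compounds whose cell count with miR-34 switched on is under 0.7 times the count with it off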); conditions: A549 miR-34 inducible, Hoechst nuclei count, 48 h
[12] = survival rescue of mitochondrial mutant cells in low glucose, primary screen, MELAS cybrids, Rieske KO mouse fibroblasts, CellTiter-Glo (AID 1508586;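 active = mean z-score across replicates of 1.96 or higher in either the MELAS or the Rieske mutant cell line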;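 also: z relative to plate mean and SD of compound and empty wells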)
[13] = at 0.000305 µM, OCI-C5x cells, with rucaparib 10 µM, 100% = cells with rucaparib alone
[14] = at 0.000305 µM, OCI-C5x cells, without rucaparib
[15] = at 0.000305 µM, OCI-P5x cells, with rucaparib 20 µM, 100% = cells with rucaparib alone
[16] = at 0.000305 µM, OCI-P5x cells, without rucaparib
[17] = at 0.00122 µM, OCI-C5x cells, with rucaparib 10 µM, 100% = cells with rucaparib alone
[18] = at 0.00122 µM, OCI-C5x cells, without rucaparib
[19] = at 0.00122 µM, OCI-P5x cells, with rucaparib 20 µM, 100% = cells with rucaparib alone
[20] = at 0.00122 µM, OCI-P5x cells, without rucaparib
[21] = at 0.00488 µM, OCI-C5x cells, with rucaparib 10 µM, 100% = cells with rucaparib alone
[22] = at 0.00488 µM, OCI-C5x cells, without rucaparib
[23] = at 0.00488 µM, OCI-P5x cells, with rucaparib 20 µM, 100% = cells with rucaparib alone
[24] = at 0.00488 µM, OCI-P5x cells, without rucaparib
[25] = at 0.0195 µM, OCI-C5x cells, with rucaparib 10 µM, 100% = cells with rucaparib alone
[26] = at 0.0195 µM, OCI-C5x cells, without rucaparib
[27] = at 0.0195 µM, OCI-P5x cells, with rucaparib 20 µM, 100% = cells with rucaparib alone
[28] = at 0.0195 µM, OCI-P5x cells, without rucaparib
[29] = at 0.0781 µM, OCI-C5x cells, with rucaparib 10 µM, 100% = cells with rucaparib alone
[30] = at 0.0781 µM, OCI-C5x cells, without rucaparib
[31] = at 0.0781 µM, OCI-P5x cells, with rucaparib 20 µM, 100% = cells with rucaparib alone
[32] = at 0.0781 µM, OCI-P5x cells, without rucaparib
[33] = at 0.313 µM, OCI-C5x cells, with rucaparib 10 µM, 100% = cells with rucaparib alone
[34] = at 0.313 µM, OCI-C5x cells, without rucaparib
[35] = at 0.313 µM, OCI-P5x cells, with rucaparib 20 µM, 100% = cells with rucaparib alone
[36] = at 0.313 µM, OCI-P5x cells, without rucaparib
[37] = at 1.25 µM, OCI-C5x cells, with rucaparib 10 µM, 100% = cells with rucaparib alone
[38] = at 1.25 µM, OCI-C5x cells, without rucaparib
[39] = at 1.25 µM, OCI-P5x cells, with rucaparib 20 µM, 100% = cells with rucaparib alone
[40] = at 1.25 µM, OCI-P5x cells, without rucaparib
[41] = at 5 µM, OCI-C5x cells, with rucaparib 10 µM, 100% = cells with rucaparib alone
[42] = at 5 µM, OCI-C5x cells, without rucaparib
[43] = at 5 µM, OCI-P5x cells, with rucaparib 20 µM, 100% = cells with rucaparib alone
[44] = at 5 µM, OCI-P5x cells, without rucaparib

COc1cc2nc(-c3cc(F)ccc3O)nc(N[C@@H]3CNC[C@H]3C(C)(C)O)c2cc1OC
active: AC50 [1] 9.34 µM | AC50 [2] 10.5 µM | AC50 [3] 9.35 µM | AC50 [4] 5.25 µM | AC50 [5] 4.17 µM | AC50 [6] 8.33 µM | IC50 [7] 4.17 µM

C[C@@H](Oc1cc(-c2cnn(C3CCNCC3)c2)cnc1N)c1c(Cl)ccc(F)c1Cl
active: AC50 [1] 4.68 µM | AC50 [2] 16.6 µM | AC50 [3] 14.8 µM | AC50 [4] 2.63 µM | AC50 [5] 1.66 µM | AC50 [8] 20.9 µM | AC50 [6] 8.33 µM | IC50 [7] 4.68 µM | viability [10, 27] 98.3% | viability [10, 28] 96.4% | viability [10, 32] 98.8% | viability [10, 36] 94.2% | viability [10, 39] 72.6% | viability [10, 40] 79.6% | viability [10, 41] 10.7% | viability [10, 42] 91.2% | viability [10, 43] 6.65% | viability [10, 44] 13.1%
inactive: plate-normalised HSF1 focus index [9] 0.639 | viability [10, 13] 129% | viability [10, 14] 131% | viability [10, 15] 112% | viability [10, 16] 105% | viability [10, 17] 124% | viability [10, 18] 125% | viability [10, 19] 103% | viability [10, 20] 107% | viability [10, 21] 136% | viability [10, 22] 133% | viability [10, 23] 106% | viability [10, 24] 104% | viability [10, 25] 123% | viability [10, 26] 121% | viability [10, 29] 125% | viability [10, 30] 121% | viability [10, 31] 103% | viability [10, 33] 118% | viability [10, 34] 124% | viability [10, 35] 101% | viability [10, 37] 117% | viability [10, 38] 116%
-10.4: SSMD [9]
5640: cell count [9]

CCN(CC)CCCCNc1ncc2cc(-c3cc(OC)cc(OC)c3)c(NC(=O)NC(C)(C)C)nc2n1
active: AC50 [1] 0.468 µM | AC50 [2] 26.4 µM | AC50 [3] 16.6 µM | AC50 [4] 0.372 µM | AC50 [5] 0.372 µM | AC50 [6] 16.6 µM | IC50 [7] 3.32 µM | viability [10, 15] 96.8% | viability [10, 16] 89.9% | viability [10, 20] 98.6% | viability [10, 42] 85.3% | viability [10, 43] 74.6% | viability [10, 44] 68.4%
5500 and 5930: cell count ([11]; measured here: total cells without miR-34 induction)
7260: cell count [9]
1.64 and 1.42: fold change ([11]; measured here: relative caspase fold change +Dox/-Dox)
inactive: fold change ([11]; stronger effect = lower value, cell number ratio, induced over uninduced) 0.886 and 0.737 | plate-normalised HSF1 focus index [9] 0.703 | z-score ([12]; MELAS cybrid survival, CellTiter-Glo 48 h, stronger effect = higher value) -0.712 | viability [10, 13] 117% | viability [10, 14] 103% | viability [10, 17] 105% | viability [10, 18] 104% | viability [10, 19] 105% | viability [10, 21] 118% | viability [10, 22] 110% | viability [10, 23] 104% | viability [10, 24] 101% | viability [10, 25] 118% | viability [10, 26] 108% | viability [10, 27] 109% | viability [10, 28] 108% | viability [10, 29] 120% | viability [10, 30] 113% | viability [10, 31] 113% | viability [10, 32] 104% | viability [10, 33] 120% | viability [10, 34] 115% | viability [10, 35] 105% | viability [10, 36] 101% | viability [10, 37] 140% | viability [10, 38] 126% | viability [10, 39] 100% | viability [10, 40] 105% | viability [10, 41] 140%
0.5: z-score ([12]; Rieske KO mouse fibroblast survival, CellTiter-Glo 72 h)
4880 and 4370: cell count ([11]; measured here: total cells with miR-34 induction, stronger effect = lower value)
-4.74: SSMD [9]
